# Only some compounds are listed: those with a hit (about 0.85% of all), similar ones and a draw of the others.
# TDP1 block: TDP1 (human) enzyme inhibition. Q9NUW8. recombinant TDP1, AlphaScreen DNA substrate cleavage. Potency, µM (highest dose often 130 µM), for inactives: at the highest dose activity change, negative = inhibition, usual class: inhibitors. 0.28% of 350,000 active; also: nearly all actives have a fitted effect of over 40% in size
#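 Here, a 5' biotin and 3' phosphotyrosine-FITC DNA oligonucleotide reports Tdp1 activity: intact substrate bridges AlphaScreen beads, while cleavage leaves a 3' phosphate and drops signal. All incubations at room temperature.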
# PGK inhibitor: T. brucei PGK inhibition. 0.043% of 380,000 active. PGK/GAPDH coupled, Kinase-Glo luminescence, 60 min. Potency, µM (titrated, usually from 57.5 µM), without a hit: at the highest dose activity change, negative = inhibition, hits mostly inhibitors. P07378; also: nearly all actives have a fitted effect of over 60% in size
#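 Luminescent ATP detection (Kinase-Glo Plus) follows a 60-minute room-temperature incubation, with wells lacking PGK as controls. Buffer: 100 mM TEA (pH 7.6), 5 mM MgCl2, 0.01% Tween-20. Coupling enzyme GAPDH (100 nM final) supplies unstable 1,3-BPG in-well.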
# APE1 inh: APE1 (human) endonuclease inhibition | P27695 | 0.35% of 350,000 active | Potency, µM (titrated, usually from 65.8 µM), for the others: at the highest dose activity change, negative = inhibition, hits mostly inhibitors | recombinant APE1, TAMRA/BHQ-2 abasic DNA cleavage fluorescence | AID 2517;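 also: plate controls were vehicle for no effect and reference inhibitor for full effect; nearly all actives have a fitted effect of over 55% in size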
# Target sequence (P27695 whole entry, looked up): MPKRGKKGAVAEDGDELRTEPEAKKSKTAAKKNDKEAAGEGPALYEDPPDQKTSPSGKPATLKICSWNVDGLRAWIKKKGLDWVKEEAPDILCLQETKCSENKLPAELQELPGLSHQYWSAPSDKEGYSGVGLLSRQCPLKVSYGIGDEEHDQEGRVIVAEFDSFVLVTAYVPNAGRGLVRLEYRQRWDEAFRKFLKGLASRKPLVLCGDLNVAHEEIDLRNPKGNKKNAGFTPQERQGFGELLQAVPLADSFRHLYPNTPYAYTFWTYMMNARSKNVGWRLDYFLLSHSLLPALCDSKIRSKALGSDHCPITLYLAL
#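 Substrate: short duplex with […] THF abasic site, 5'-TAMRA and 3'-BHQ-2, 50 nM final. APE1 at 0.75 nM, preincubated 15 min RT with compound. Fluorescence increase from first to third read measured activity.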
# BLM inh: Bloom syndrome helicase (human) inhibition; recombinant BLM DNA unwinding, fluorescence dequenching; P54132; Potency, µM (highest dose often 56.1 µM), without a hit: at the highest dose activity change, negative = inhibition, most hits filed as inhibitors; 0.2% of 350,000 active;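 also: plate controls were vehicle for no effect and no enzyme for full effect; nearly all actives have a fitted effect of over 35% in size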
# RECQ1 inh-1: inhibitors of human RECQ1 DNA helicase | AID 2549 | Potency, µM (titrated, usually from 57.3 µM), inactives show top-dose activity, negative = inhibition, most hits filed as inhibitors | 0.54% of 240,000 active | RECQ1 DNA unwinding, red fluorescence kinetic read | P46063;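 also: plate controls were vehicle for no effect and no enzyme for full effect; nearly all actives have a fitted effect of over 30% in size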
#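 50 nM RECQ1T1 preincubated 15 min with compound in Tris pH 8.0 buffer with MgCl2, DTT, Tween-20 and 2.5 ug/ml poly(dI-dC); started with 200 nM TAMRA/BHQ-2 forked duplex and 2 mM ATP. Unwinding read as fluorescence (525/598 nm), two reads 2 h apart.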
# GLS inhibitor: glutaminase GLS (human) inhibition; O94925; GLS enzymatic activity, qHTS titration; Potency, µM (highest dose often 45.5 µM), for the others: at the top dose activity change, negative = inhibition, most hits filed as inhibitors; 0.21% of 410,000 active; AID 624170
#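 Two-point fluorescence kinetic (t0, 30 min RT) for hKGA; glutamate detected via glutamate oxidase–HRP–Amplex Red. Substrate: 1 mM L-glutamine solution; buffer 45 mM KH2PO4, pH 8.2.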
# RECQ1 conf: confirmation of human RECQ1 helicase inhibitors. shares compounds with RECQ1 inh-1. RECQ1 helicase DNA unwinding, fluorescence. Potency, µM (top dose mostly 229 µM), for inactives: at the top dose activity change, negative = inhibition, hits mostly inhibitors. 28% of 610 active. AID 2708; also: nearly all actives have a fitted effect of over 45% in size
# RECQ1 ADP FP: ADP displacement flagged in RECQ1 inhibitor counter-screen | shares compounds with RECQ1 inh-1 | ADP fluorescence polarization displacement counterscreen | Potency, µM (top dose mostly 228 µM), for inactives: at the highest dose activity change, negative = inhibition, most hits filed as inhibitors | 27% of 530 active | AID 2711; also: nearly all actives have a fitted effect of over 45% in size
# RECQ1 inh-2: confirmation of human RECQ1 helicase inhibitors; 15% of 1,100 active; Potency, µM (top dose mostly 119 µM), for the others: at the top dose activity, negative = inhibition, actives largely listed as inhibitors; recombinant RECQ1 DNA unwinding, red fluorescence; shares compounds with RECQ1 inh-1; also: nearly all actives have a fitted effect of over 50% in size
# * hit, by the source's call; i = inactive; ? = inconclusive; . = not tested or not shown; [ ] = dose if it differs, or a comment. Calls follow the shape of the dose curve; as a rule, active = well fitted curve in the direction sought with a large enough effect; inconclusive = small, poorly fitted or top-dose-only effect, or another doubt; inactive = no such curve, though single readings can be large; an effect the other way counts as inactive or inconclusive. Unless noted, % is scaled to controls: 0 for no effect and ±100 for the full control effect; potency is read from the fitted curve at half-maximal effect.
SMILES,TDP1 block,PGK inhibitor,APE1 inh,BLM inh,RECQ1 inh-1,GLS inhibitor,RECQ1 inh-2,others
CC(C)C(NS(=O)(=O)c1cccc2nsnc12)C(=O)N1CCn2c1nc1ccccc12 (configuration not stated),-1.3%,-5.9%,13.4%,-5.3%,1.8%,0.9%,.,RECQ1 conf=9.6%;RECQ1 ADP FP=?
CCOC(=O)c1cc(-c2ccc(/C=N\n3cnnc3)o2)ccc1Cl,1.1%,5.0%,22.3%,0.8%,-7.2%,6.5%,.,
COc1ccc(NC(=O)c2noc3c2CCC3)cc1,14.1µM*,?,20µM*,-20.4%,?,?,?,
Cc1cc(C)c2nc(-c3ccccn3)cc(C(=O)Nc3ccc(S(=O)(=O)Nc4onc(C)c4C)cc3)c2c1,39.8µM*,-15.6%,?,?,?,-11.3%,?,
Cc1ccc(CNc2ccc(N3CCN(C)CC3)cc2)cc1,.,.,19.0%,.,.,.,.,
O=C(/C=C/c1ccco1)Nc1sc2c(c1C(=O)O)CCC2,.,-13.6%,?,5.3%,35.5µM*,12.3%,?,
C=CCn1c(=O)[nH]c2cc(C(=O)N3CCN(c4ccc(C(C)=O)cc4)CC3)ccc2c1=O,-7.9%,i,-7.4%,-24.6%,4.47µM*,-3.3%,?,RECQ1 conf=?;RECQ1 ADP FP=-1.8%[91.9 µM]
Cc1c(C)c2c(c(C)c1O)CCC(C)(COc1ccc(CC3SC(=O)NC3=O)cc1)O2 (configuration not stated),25.2%,.,-4.8%,-18.7%,?,10.0%,?,
O=C1NC(=Nc2ccc(O)cc2)S/C1=C\C=C\c1ccco1,-11.0%,-0.4%,?,-24.2%,?,7.3%,?,
O=c1cc(-c2ccc(O)cc2)oc2c(-c3c(O)cc(O)c4c(=O)cc(-c5ccc(O)cc5)oc34)c(O)cc(O)c12,-0.8%,i,22.0%,.,.,-18.7%,.,
O=C(Cc1cccs1)Nc1ccc(S(=O)(=O)Nc2ncccn2)cc1,.,?,?,-19.5%,?,-20.7%,?,
Cc1cc(C)c(S(=O)(=O)NCc2ccc3c(c2)cc(C)n3C)c(C)c1,10.9%,-10.0%,-2.6%,-14.6%,?,14.1%,56.2µM*,
